Screening data (PubChem BioAssay)
G9a inh-1: qHTS Assay for Inhibitors of Histone Lysine Methyltransferase G9a. Histone-lysine N-methyltransferase EHMT2 (Homo sapiens), Q96KQ7. G9a H3K9 monomethylation, AlphaScreen, 2 h. Potency, µM (doses to about 102 µM), for the others: at the top dose activity, negative = inhibition, hits mostly inhibitors. actives 8.8% (n = 350,000). AID 504332, 2011; further: potency means the concentration at half of the fitted maximal effect; on the % scale 0 is the no-effect control and ±100 the full control effect; nearly all actives have a fitted effect of over 75% in size
Target sequence (Q96KQ7 913-1193 limits assumed): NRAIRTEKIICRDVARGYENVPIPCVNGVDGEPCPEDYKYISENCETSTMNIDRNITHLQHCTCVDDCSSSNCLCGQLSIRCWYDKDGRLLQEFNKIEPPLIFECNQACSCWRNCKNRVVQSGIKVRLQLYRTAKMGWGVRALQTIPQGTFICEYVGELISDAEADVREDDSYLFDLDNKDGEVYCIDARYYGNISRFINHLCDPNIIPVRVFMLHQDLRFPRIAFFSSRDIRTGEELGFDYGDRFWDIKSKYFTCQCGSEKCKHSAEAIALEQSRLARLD
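Methyltransferase reactions run at room temperature for 2 h (20 nM enzyme, 500 nM biotin-H3K9 peptide, 20 uM SAM) after a 15 min compound preincubation; product detected by AlphaScreen beads and anti-H3K9me1 antibody.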
L3MBTL1 block: qHTS Assay for the Inhibitors of L3MBTL1 | Lethal(3)malignant brain tumor-like protein 1 (Homo sapiens), Q9Y468 | AlphaScreen L3MBTL1–H3K9me1 peptide binding | Potency, µM (top dose mostly 57.1 µM), for the others: at the top dose activity, negative = inhibition, hits mostly inhibitors | actives 0.66% (n = 230,000) | AID 485360, 2010; further: potency means the concentration at half of the fitted maximal effect; on the % scale 0 is the no-effect control and ±100 the full control effect; nearly all actives have a fitted effect of over 60% in size
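Read-out is AlphaScreen signal from streptavidin donor and nickel chelate acceptor beads (10 ug/mL final each) bridging L3MBTL1 (50 nM) and biotinylated K9-monomethylated H3(1-15) peptide (75 nM), after 30 min compound exposure at room temperature.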
BAZ2B block: qHTS Assay for Inhibitors of BAZ2B | Bromodomain adjacent to zinc finger domain protein 2B (Homo sapiens), Q9UIF8 | AlphaScreen BAZ2B-H3K14Ac peptide displacement | Potency, µM (series often up to 114 µM), without a hit: top-dose activity change, negative = inhibition, usual class: inhibitors | actives 4.4% (n = 360,000); further: potency means the concentration at half of the fitted maximal effect; on the % scale 0 is the no-effect control and ±100 the full control effect; nearly all actives have a fitted effect of over 60% in size
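Compounds, titrated to a top concentration of 110 uM, were incubated 30 min at room temperature with preformed BAZ2B/acetyl-K14 H3 peptide complex (50 nM each). Proximity signal was measured by AlphaScreen after 20 min with beads.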
Sfp inh: qHTS Assay for Inhibitors of Bacillus subtilis Sfp phosphopantetheinyl transferase (PPTase) | 4'-phosphopantetheinyl transferase ffp (Bacillus subtilis), Q9F4F7 | Biochemical Sfp PPTase activity, qHTS | Potency, µM, inactives show largest response in the series, negative = inhibition, usual class: inhibitors | actives 3.5% (n = 310,000);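 further: the enzyme is Sfp with the accession as filed and its product quenches rhodamine fluorescence; potency means the concentration at half of the fitted maximal effect; 0% = enzyme reaction without inhibitor and -100% = no enzyme wells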
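After 15 min at room temperature with compound, 15 nM Sfp received 5 uM rhodamine-CoA plus 12.5 uM BHQ-2-ybbR (50 mM Hepes pH 7.6, 10 mM MgCl2). Rate came from the fluorescence difference over 30 min, ex 525/em 598 nm.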
JMJD2A Tudor: qHTS Assay for Inhibitors of JMJD2A-Tudor Domain | Lysine-specific demethylase 4A (Homo sapiens), O75164 | AlphaScreen JMJD2A-Tudor / H3K4me3 peptide binding | Potency, µM (doses to about 114 µM), inactives show top-dose activity change, negative = inhibition, usual class: inhibitors | actives 4.4% (n = 390,000) | AID 504339, 2011; further: potency means the concentration at half of the fitted maximal effect; on the % scale 0 is the no-effect control and ±100 the full control effect; nearly all actives have a fitted effect of over 50% in size
HP1b chromo inh: HTS for Inhibitors of HP1-beta Chromodomain Interactions with Methylated Histone Tails; Potency, µM (series often up to 114 µM), for inactives: at the top dose activity change, negative = inhibition, most hits filed as inhibitors; AlphaScreen HP1-beta / biotin-H3K9me3 peptide binding; actives 0.56% (n = 390,000); Chromobox protein homolog 1 (Homo sapiens), P83916; further: potency means the concentration at half of the fitted maximal effect; nearly all actives have a fitted effect of over 70% in size
Target sequence (P83916 whole entry, looked up): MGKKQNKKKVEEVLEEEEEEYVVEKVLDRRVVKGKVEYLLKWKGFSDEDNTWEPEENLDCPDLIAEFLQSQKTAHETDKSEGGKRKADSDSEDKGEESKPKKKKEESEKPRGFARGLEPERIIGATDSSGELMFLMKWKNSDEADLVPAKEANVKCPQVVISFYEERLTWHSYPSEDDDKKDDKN
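HP1-beta protein (50 nM final) preincubated 30 min at room temperature with biotinylated H3(1-18)K9me3 peptide (50 nM) in PBS pH 7.4, 0.01% Tween-20, then compound added for 30 min. AlphaScreen streptavidin donor/nickel chelate acceptor beads (10 ug/mL final), 30 min dark, luminescence read.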
JMJD2E confirm: Confirmation qHTS Assay for Inhibitors of Human Jumonji Domain Containing 2E (JMJD2E). shares compounds with JMJD2A Tudor. Recombinant JMJD2E, FDH-coupled NADH fluorescence (FDH is formaldehyde dehydrogenase). Potency, µM (titrated, usually from 56.8 µM), inactives show at the top dose activity change, negative = inhibition, usual class: inhibitors. actives 93% (n = 140). AID 2677, 2010
FDH counter: Counterscreen for JMJD2E Inhibitors: qHTS Assay for Inhibitors of Formaldehyde Dehydrogenase (FDH) | shares compounds with JMJD2A Tudor | FDH enzyme assay, NADH fluorescence kinetic | Potency, µM (highest dose often 56.7 µM), without a hit: at the top dose activity, negative = inhibition, usual class: inhibitors | actives 10% (n = 140) | AID 2680, 2010
G9a inh-2: qHTS Assay for Inhibitors of Histone Lysine Methyltransferase G9a: Hit Confirmation; shares compounds with JMJD2A Tudor; G9a H3K9 monomethylation, AlphaScreen, 2 h; Potency, µM, most hits filed as inhibitors; actives 89% (n = 370); further: potency means the concentration at half of the fitted maximal effect; nearly all actives have a fitted effect of over 65% in size
RGS4 inh: qHTS for Inhibitors of Regulator of G Protein Signaling(RGS) 4: Hit Validation. shares compounds with JMJD2A Tudor. RGS4 GAP activity, Transcreener GDP fluorescence polarization. Potency, µM, most hits filed as inhibitors. actives 80% (n = 25)
Target sequence (P49798 whole entry, looked up): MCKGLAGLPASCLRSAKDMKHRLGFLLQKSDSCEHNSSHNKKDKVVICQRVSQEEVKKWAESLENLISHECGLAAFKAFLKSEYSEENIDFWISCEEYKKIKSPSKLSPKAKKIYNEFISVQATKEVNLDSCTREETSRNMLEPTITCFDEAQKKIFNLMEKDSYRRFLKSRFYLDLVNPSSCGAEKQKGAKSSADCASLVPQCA
Numbers without * were called inactive; ? = inconclusive; . = not tested or not shown; ! = not active in a repeat; [ ] = remark or other dose. Shown are actives, neighbours in structure and some others; about 12% of the full set was active somewhere. The call rests on the fitted dose curve; in most records, active means well fitted curve in the direction sought with a large enough effect; inconclusive means small, poorly fitted or top-dose-only effect, or another doubt; inactive means no such curve, though single readings can be large; an effect the other way counts as inactive or inconclusive.

SMILES | G9a inh-1 | L3MBTL1 block | BAZ2B block | Sfp inh | JMJD2A Tudor | HP1b chromo inh | G9a inh-2 | others
CC(NC(=O)c1c(F)cccc1Cl)c1ccc(-n2ccnc2)cc1 (stereo not given) | . | . | -6.3% | -1.1% | -12.0% | 21.5% | .
COc1ccc(CNC(=O)C2CCN(c3nccs3)CC2)cc1 | 2.5% | 3.3% | 8.2% | 9.2% | 0.9% | 6.4% | .
COc1ccc(-c2nc3cnc(N4CCN(C)CC4)nc3n(Cc3cccs3)c2=O)cc1 | 2.4%[0.501 µM] | . | . | -2.7% | . | . | .
c1ccc2c(c1)CN1CCCC1=N2 | 13.2% | . | 2.1% | 5.7% | -1.4% | 24.2% | .
O=C(NCCN1CCOCC1)NC1(C(F)(F)F)Oc2ccccc2O1 | ? | 10.6% | 9.3% | -13.1% | -2.1% | 47.0% | ?
O=C(O)c1ccccc1-c1ccccc1C(=O)Nc1ccccc1 | -3.5%[12.7 µM] | 4.1% | -3.3% | 26.6% | -8.3% | 14.7% | .
Cc1nnc(SCC(=O)NC2CCCCCC2)n1N | 20.5%[12.7 µM] | 4.7% | -4.5% | . | -8.1% | 52.2% | .
O=C(CNC(=O)OCc1ccccc1)Nc1ccc(F)cc1 | ? | 4.1% | 2.8% | . | ? | 16.2% | ?
O=C(N/N=C/c1ccccc1C(=O)O)C(=O)N1CCCCC1 | -33.2% | -0.1% | -11.8% | 17.2% | -4.9% | 41.8% | .
O=C(Nc1nnc(-c2ccccc2)s1)C1CCCN(C(=O)c2ccoc2)C1 (stereo not given) | . | . | . | . | -32.6% | ? | . | RGS4 inh=23.8*
CCOc1cccc(CNc2ccc(O)cc2)c1OCc1ccccc1Cl | 4.47µM* | 39.8µM* | ? | -13.2% | 44.7µM* | ? | 3.16*
CCOc1ccc(NC(=O)CN2CCN(CC(=O)c3ccc(OCC)cc3)CC2)cc1 | 2.82µM* | 0.9%[11.4 µM] | 8.5% | -5.6% | ? | 45.6% | 5.64*
Cc1ccc(C)n1-c1nnc(N2CCC(C(=O)NCCCN3CCN(C)CC3)CC2)s1 | . | 1.5% | -7.7% | 7.5% | -35.2% | 19.7% | .
COc1ccc(OCCn2cc(C(=O)c3ccco3)c3ccccc32)cc1 | -36.7%[59 µM] | . | -23.5% | . | -28.5% | 24.1% | .
COc1ccc(CN(Cc2cccnc2)C(=S)NCCc2ccccc2)cc1OC | -28.2%[2.33 µM] | 15.3% | ? | 0.4% | 17.9% | 30.8% | .
O=C(CSc1nc2ccccc2s1)Nc1ccc(Cl)c(C(=O)O)c1 | 2.82µM* | 0.4% | -37.7% | 22.4µM* | 50.1µM* | ? | 2.83*
Cc1cccc(Nc2nnc(SCC(O)=C(C#N)c3nc4ccccc4[nH]3)s2)c1 | . | . | . | . | -12.4% | 9.7% | .
Cc1nn(-c2ccccc2)c2ncc(C(=O)c3cc(Cl)ccc3O)cc12 | 0.794µM* | -0.8% | ? | 2.2% | ? | -7.1% | 11.2*
CC(=O)c1ccc(N2C(=O)C3C4C=CC(CC4)C3C2=O)cc1 (stereo not given) | 5.2% | . | -20.7% | 2.4% | -1.4% | 32.5% | .
COc1ccc(S(=O)(=O)N2CCN(Cc3cccc(OC)c3OC)CC2)cc1 | -0.1%[0.501 µM] | -7.0%[2.29 µM] | -11.3% | 12.7% | -8.8% | 21.4% | .
CCN(CC)c1ccc(NC(=O)CN2CCN(S(=O)(=O)c3cc(Cl)ccc3OC)CC2)cc1 | 8.91µM* | . | 50.1µM*! | -5.4% | 39.8µM* | ? | 3.98*
O=C(COc1ccc(Cl)cc1)Nc1nnc(S(=O)(=O)N2CCc3ccccc32)s1 | 0.891µM* | . | ? | . | ? | -8.6% | 44.7*
CN(C)C1=NC[C@H](Cc2ccccc2)N1CCCC1CCCC1 | ? | 11.8% | ? | . | -26.4% | 32.1% | 2.83*
O=C(c1ccc(S(=O)(=O)N2CCOCC2)cc1)N(c1cccc(Cl)c1)C1C=CS(=O)(=O)C1 (stereo not given) | -32.5% | . | 13.9% | 15.6% | -25.2% | 3.0% | .
CCN(CC)c1ccc(NC(=O)c2ccc(Br)o2)cc1 | 2.24µM* | ? | 50.1µM* | -2.0% | 44.7µM* | ? | 7.1*
CCNC(=O)Cn1cc(C(F)(F)F)cc(Cl)c1=O | 21.3%[59 µM] | 6.4% | 0.5% | 15.3% | 0.7%[11.4 µM] | 62.3% | .
Cc1ccc(NC(=O)CN(C)Cc2c(O)ccc3ccccc23)cc1 | 1.41µM* | . | -32.6% | -17.4% | 79.4µM* | -12.3% | 0.632*
